The source of these data is PubChem BioAssay AID778 (Sanford-Burnham Center for Chemical Genomics, 2007).

Among all 96,000 compounds or so, about 20,000 (21%) were called active.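 How the source made its calls: active means CYP2C19 inhibition above a set limit at 5 µM in the primary screen (cut at about 50% in these data); inactive means the rest.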 A selection follows.

In general, inhibition refers to the relative decrease from the control value, in per cent.

The target in the test is Cytochrome P450 2C19 (Homo sapiens) (UniProt P33261). In words: blockers of cytochrome P450 2C19 activity – biochemical, luminescence, ADME assay, primary screen (AID 778).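 Further: plate controls were negative control wells for no effect and 2.5 mM tranylcypromine positive control for full effect.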 The following applies: CYP2C19 Supersomes, luciferin-H EGE luminescence, 30 min; at 5 µM; stronger effect = higher value.
Chain of Cytochrome P450 2C19 (Homo sapiens) (P33261 whole entry, looked up): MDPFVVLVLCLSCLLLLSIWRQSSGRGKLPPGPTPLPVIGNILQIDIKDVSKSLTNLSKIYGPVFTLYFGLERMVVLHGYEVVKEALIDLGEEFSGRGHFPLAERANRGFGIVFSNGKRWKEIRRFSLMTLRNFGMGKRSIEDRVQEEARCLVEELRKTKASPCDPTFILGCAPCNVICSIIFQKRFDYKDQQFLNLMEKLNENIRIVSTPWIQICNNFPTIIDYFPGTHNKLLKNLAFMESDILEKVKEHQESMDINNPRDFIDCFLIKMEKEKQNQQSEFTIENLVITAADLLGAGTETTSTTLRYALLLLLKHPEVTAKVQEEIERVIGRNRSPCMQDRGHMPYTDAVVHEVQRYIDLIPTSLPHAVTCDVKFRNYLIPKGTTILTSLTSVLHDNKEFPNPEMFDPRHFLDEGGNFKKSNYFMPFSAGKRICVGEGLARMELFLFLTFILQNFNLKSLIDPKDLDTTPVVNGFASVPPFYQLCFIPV
For the compound `CC(C)NC(=O)c1ccc(Sc2ccccc2)c([N+](=O)[O-])c1`, the inhibition was 36.8% (inactive).

Regarding `CCOc1cc2[nH]c(=S)n(Cc3ccc(C(=O)NCCOC)cc3)c(=O)c2cc1OCC`, the inhibition was -10.8% (inactive).

For the compound `CC(C)C(=O)N1CCN(c2nc(-c3ccccc3)c3c(c2C#N)CC(C)(C)OC3)CC1`, the inhibition is 95.4% (active).

With `CCOC(=O)c1ccc(-n2c(C)nc3c(cnn3-c3ccccc3C)c2=O)cc1`, the inhibition is -20.1% (inactive).

For `C=CCNC(=O)c1sc(SC)cc1-c1ccc(Cl)cc1`, the inhibition was 83.9% (active).

In the case of `O=C(c1ccccc1)c1cc(-c2ccccn2)c(N2CCOCC2)s1`, the inhibition was 14.1% (inactive).

As for `Cc1cc2c(cc1C)N(C(=O)CN1C(=O)c3ccccc3C1=O)C(C)(C)c1ssc(=S)c1-2`, the inhibition was 3.4% (inactive).

As to `O=C1CCCN1CCCNc1ncnc2c1[nH]c1ccccc12`, the inhibition is 39% (inactive).

Take `CCC(=O)Nc1cccc(NC(=O)CSc2nnc(-c3ccc(NS(C)(=O)=O)cc3)n2C)c1`: the inhibition was 23.6% (inactive).

For the compound `O=C(Nc1nnc(SCc2c(Cl)cccc2Cl)s1)C1CCCO1` (stereo not drawn), the inhibition was 9.6% (inactive).

For the compound `C/C(=N/NC(=O)c1cc(Cl)ccc1O)C12CC3CC(CC(C3)C1)C2`, the inhibition was 0.2% (inactive).

Take `CCOCCCNC(=O)C(NC(=O)c1ccc(=O)[nH]c1)c1ccc(Cl)cc1` (stereo not drawn): the inhibition was -4.8% (inactive).

For the compound `Cc1nn(C)c(C)c1S(=O)(=O)N1CCc2ccccc21`, the inhibition is 43.3% (inactive).

As for `CCCCN1C(=O)CC(N2CCOCC2)C1=O` (stereo not drawn), the inhibition is -0.3% (inactive).

With `CC1CCCCC1NC(=O)C1CCCN1S(=O)(=O)c1cccc2nsnc12` (stereo not drawn), the inhibition is 69.3% (active).

As to `CCOc1ccc(OCc2ccc(C(=O)Nc3cccc(C)n3)o2)cc1`, the inhibition is 35.8% (inactive).

With `NS(=O)(=O)c1ccc(NS(=O)(=O)/C=C/c2ccccc2)cc1`, the inhibition was 38.8% (inactive).

Turning to `Cc1[nH]n(-c2cccc(Cl)c2)c(=O)c1-c1ccc(Cl)cc1`, the inhibition was -13.5% (inactive).

For the compound `CN1OC(COC(=O)c2ccc(Cl)cc2)CC1c1ccccc1` (stereo not drawn), the inhibition was 74.5% (active).

On to `CCOC(=O)N1CCN(C(=O)CNC(=O)Cc2ccc(Cl)cc2)CC1`, for which the inhibition is 5.9% (inactive).

With `CCCOc1ccccc1C(=O)NCCCC(=O)O`, the inhibition was 9.9% (inactive).

`COc1ccc(N(Cc2cc3cc(OC)ccc3[nH]c2=O)S(C)(=O)=O)cc1`: the inhibition was 18.7% (inactive).

For the compound `O=C1CSC(=O)N1CCOCCN1C(=O)CSC1=O`, the inhibition was 15.9% (inactive).

`CCC(Oc1ccccc1)C(=O)NCc1cccnc1` (stereo not drawn): the inhibition was 67.7% (active).

Consider `COc1ccccc1N1CCN(Cc2nnnn2CCc2ccccc2)CC1`, for which the inhibition was 75.4% (active).

Turning to `CCOC(=O)C1CCN(C(=O)Cc2c(C(=O)O)[nH]c3ccccc23)CC1`, the inhibition was 2.6% (inactive).

`CC(=O)c1c(C)[nH]c(C(=O)NCCCN2CCCC2)c1C`: the inhibition was -10.9% (inactive).

Take `COc1cccc(/C=N\Nc2nncc(-c3ccccc3)n2)c1`: the inhibition was -7% (inactive).

Regarding `COc1ccc2c3c(c(=O)oc2c1OCC(=O)C(C)(C)C)CCCC3`, the inhibition is 15.9% (inactive).

`Cc1ccc(SCC(=O)NC(=O)NCc2ccco2)c(C)c1`: the inhibition is 27% (inactive).

For `Nc1nnc(SCCN2C(=O)c3ccccc3S2(=O)=O)s1`, the inhibition is 29% (inactive).

Turning to `CCOc1ccccc1NC(=O)C1CCC(CNc2c(N3CCOCC3)c(=O)c2=O)CC1` (stereo not drawn), the inhibition is -13.1% (inactive).

`O=C1C(Cl)=C(N2CCOCC2)C(=O)N1c1ccccc1`: the inhibition is 84.7% (active).

On to `O=C(Nc1cccc(Cl)c1)OCc1ccccn1`, for which the inhibition is 27.1% (inactive).

Take `O=C(/C(=N\O)n1cncn1)c1ccc(Br)cc1Br`: the inhibition was 33.6% (inactive).

`CNC(=O)c1ccc2nc(NC(C)=O)sc2c1`: the inhibition is 2.4% (inactive).

For `Cn1c(=NC(=O)c2cnccn2)sc2ccccc21`, the inhibition was -2.4% (inactive).

On to `CC(C)OC(=O)C(C#N)c1nc2ccccc2nc1N1CCN(Cc2ccc3c(c2)OCO3)CC1` (stereo not drawn), for which the inhibition was 2.4% (inactive).

Take `N/C(=N\OC(=O)CCc1ccccc1)c1ccc(Cl)cc1`: the inhibition is -1.3% (inactive).

Consider `OC(COc1ccc2c(c1)CCC2)CN1CCN(c2cccc(Cl)c2)CC1` (stereo not drawn), for which the inhibition is 59.3% (active).

In the case of `COc1cc(C2CC(=O)N3CN(Cc4ccccc4)CSC3=C2C#N)ccc1OCc1ccccc1` (stereo not drawn), the inhibition is 33% (inactive).

Regarding `O=C(Nc1ccc(NC(=O)c2cccs2)cn1)c1ccco1`, the inhibition is 17.3% (inactive).

Consider `Cc1cccc(NC(=O)CN2CCCN(S(=O)(=O)c3ccc(Br)s3)CC2)c1`, for which the inhibition is 67.4% (active).

On to `CCN1CCN(c2ccc([N+](=O)[O-])cc2C(=O)c2ccc(Cl)cc2)CC1`, for which the inhibition was 5.8% (inactive).

For the compound `COc1ccc2[nH]c3c(=O)n(Cc4ccco4)cnc3c2c1`, the inhibition was 21.8% (inactive).

Take `COc1ccccc1OCCOc1ccc(/C=N/n2cnnc2)cc1`: the inhibition was 38.5% (inactive).

In the case of `CCC1(C)Cc2c(sc3nnn(CC(=O)Nc4ccc(Cl)cc4)c(=O)c23)CO1` (stereo not drawn), the inhibition is 22.1% (inactive).

Take `Cc1cccc(NC(=O)C2CCCN2S(=O)(=O)c2ccc(F)cc2)c1C` (stereo not drawn): the inhibition was 16.2% (inactive).

With `Cc1occc1C(=O)NNC(=S)NCC(C)C`, the inhibition is 74.6% (active).

As to `O=C1CC(c2cccc(Br)c2)C2=C(CCCC2=O)N1` (stereo not drawn), the inhibition is 11.9% (inactive).

With `COc1ccc(CC(NC(C)=O)C(=O)NC2CCN(C(=O)Nc3ccc(C#N)cc3)CC2)cc1OC` (stereo not drawn), the inhibition was 32% (inactive).

For the compound `Cc1cc(C(F)(F)F)n2ncc(-c3ccccc3)c2n1`, the inhibition is 21.2% (inactive).

With `CCOc1ccc(NC(=O)Nc2ccc(N(C)C(C)=O)cc2)cc1`, the inhibition is -7.4% (inactive).

For `CC1(C)CC(=O)C=C(NC2CC(C)(C)NC(C)(C)C2)C1`, the inhibition was -1.1% (inactive).

As for `O=C(O)CC(Cn1cnnn1)c1ccccc1` (stereo not drawn), the inhibition was -11.5% (inactive).

As to `N#Cc1cccc(NC(=O)CCC2CCCC2)c1`, the inhibition is 73.6% (active).

As to `Cc1cccc(C)c1-n1c(C)cc(/C=C2\C(=O)NN(c3ccccc3)C2=O)c1C`, the inhibition was 36.4% (inactive).

Take `CC(C)N(C(=O)Cn1c(SCC(=O)N2CCN(c3ccccc3)CC2)nc2ccccc21)C(C)C`: the inhibition was 6.9% (inactive).

For `CCOC(=O)C1(C(F)(F)F)N=C(N(C)C)OC(N(C)C)=N1`, the inhibition was -7.2% (inactive).

On to `Cc1ccc(-n2nc(N)c3c(=O)oc(N(C)C)nc32)cc1`, for which the inhibition was 17.8% (inactive).

Consider `O=P(O)(CP(=O)(c1ccccc1)c1ccccc1)c1ccccc1`, for which the inhibition is -1.3% (inactive).

As for `Cc1sc(NC(=O)C2C3CCC(O3)C2C(=O)O)c(C(=O)OC(C)C)c1-c1ccc(Cl)cc1` (stereo not drawn), the inhibition is 19.7% (inactive).

Take `O=C(CSc1nc2c(cnn2-c2ccc(F)cc2)c(=O)[nH]1)N1CCCCCC1`: the inhibition is 2.3% (inactive).

`O=C(Nc1cc2c3c(c1)C1CCCC1CN3CC1CCCC21)c1ccc([N+](=O)[O-])cc1` (stereo not drawn): the inhibition was 28.2% (inactive).

With `CCCCC(=O)Nc1ccc2c(c1)OCCO2`, the inhibition is 50.3% (active).

`O=c1/c(=C/c2ccc(CNS(=O)(=O)c3ccccc3)o2)sc2n1CCN=2`: the inhibition was 52.4% (active).

Regarding `O=C(CSc1nnc(-c2ccoc2)o1)N1CCOCC1`, the inhibition is -14.6% (inactive).

In the case of `CCCOC(=O)c1[nH]c2c(c1C)C(=O)CC(c1cc(OC)c(OC)c(OC)c1)C2` (stereo not drawn), the inhibition was 38.4% (inactive).

Turning to `COc1cc(CC(=O)NCc2cccs2)cc(OC)c1OC`, the inhibition is 34.5% (inactive).

For the compound `CN(C)Cc1ccccc1C1(O)c2ccccc2CSc2ccccc21` (stereo not drawn), the inhibition is 67.5% (active).

As to `CC(C)c1nc(N2CCOCC2)c(C#N)c2c1COC(C)(C)C2`, the inhibition is 55.5% (active).

On to `Cc1nc(NC(CC(C)C)C(=O)O)c2nc(C)oc2n1` (stereo not drawn), for which the inhibition was -8.5% (inactive).

In the case of `FC(F)(F)c1nc2ccccc2nc1N/N=C/c1ccc(Cl)cc1`, the inhibition was 16.6% (inactive).

On to `Fc1ccc(Cn2nnnc2C(c2cccs2)N2CCCCCC2)cc1` (stereo not drawn), for which the inhibition is 96% (active).

Consider `O=S(=O)(NCc1ccccn1)c1ccc(Br)s1`, for which the inhibition is 61.6% (active).

Consider `Cc1csc(=NC(=O)c2ccccc2)n1CCO`, for which the inhibition was 49.7% (inactive).

With `CC(C)CC(=O)Nc1cc(C(F)(F)F)ccc1N1CCOCC1`, the inhibition was 32.1% (inactive).

On to `O=C(Cn1cnc2c(nnn2-c2ccccc2)c1=O)N1CCC(Cc2ccccc2)CC1`, for which the inhibition was 43.2% (inactive).

Consider `C/C(=N\NS(=O)(=O)c1ccc(Br)cc1)c1cccs1`, for which the inhibition is 69.6% (active).

Take `CCc1c(C)nc2cc(C)[nH]n2c1=O`: the inhibition was -0.7% (inactive).

With `Cc1noc(C)c1S(=O)(=O)NCCc1ccc(S(N)(=O)=O)cc1`, the inhibition was -13.5% (inactive).

Take `COCc1cc(C(C)=O)ccc1OC`: the inhibition was 6.2% (inactive).

Regarding `Cc1ccc(CNC(=O)C2CCCN2C(=O)NCc2ccccc2)cc1` (stereo not drawn), the inhibition was 0.7% (inactive).

For the compound `ONC(=Nc1ccccc1)c1ccccc1Cl`, the inhibition was 32.8% (inactive).

Take `Cc1nnc(SCC(=O)N(C(C)C)C(C)C)nc1C`: the inhibition is 22.9% (inactive).

With `O=C(CCNS(=O)(=O)c1ccccc1C(F)(F)F)NCc1ccc2c(c1)OCO2`, the inhibition was 84.6% (active).

With `CCOc1cccc(C(=O)Nc2cccnc2)c1`, the inhibition was -3.6% (inactive).

In the case of `FC(F)(F)c1nnc2sc(-c3ccco3)nn12`, the inhibition is 10.3% (inactive).

Regarding `CC(=C1C(=O)c2ccccc2C1=O)N1CCN(c2ccccn2)CC1`, the inhibition was 13.1% (inactive).

Consider `Cc1nnc(NCCO)c2ccccc12`, for which the inhibition is 7.5% (inactive).

Take `CCOc1cc(C(=O)Nc2ncccn2)cc(OCC)c1OCC`: the inhibition was 7.1% (inactive).

`COC(=O)c1ccc(Cc2ccccc2)o1`: the inhibition was -1.3% (inactive).

With `CNC(=O)CN1C(=O)c2ccccc2S1(=O)=O`, the inhibition is -9.3% (inactive).

`Cc1cc(N2CCN(S(=O)(=O)c3ccc(C)c(C)c3)CC2)c2ccccc2n1`: the inhibition is 95.8% (active).

As for `Cc1ccc(C2CC2C(=O)NN)cc1` (stereo not drawn), the inhibition was 47.6% (inactive).

As to `CCOC(=O)N1CCC(Nc2c(NCCN3CCN(c4cccc(Cl)c4)CC3)c(=O)c2=O)CC1`, the inhibition was 2.4% (inactive).

Take `CCN(CC)Cc1c(C(=O)OC)nnn1-c1nonc1N`: the inhibition is 4.8% (inactive).

For the compound `Cc1ccc(C)c(NC(=O)C2Cc3ccccc3CN2C(=O)OCc2ccccc2)c1` (stereo not drawn), the inhibition is 62.3% (active).
